By cell viability is commonly meant a read-out of living cells in per cent, often relative to untreated cells.

Values joined by “and” are separate entries in the source; they are usually repeats but may differ in a detail not shown here. Equal values may be shown once.

The source of these data is the supplement of paper PMC10981050.

What all share (experiment): cell viability relative to vehicle control; higher = less cytotoxic
Holding throughout (conditions): 10 µM

One assay has as its system K562. The gist of the method: (§1)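 CRISPR-edited mutant clones and isogenic wild-type clones from four leukaemia lines were screened against Selleck bioactive, kinase and epigenetic probe libraries, with identity-inconsistent compounds excluded. Each compound was acoustically dispensed at a single 10 µM dose into 384-well plates holding 2000 cells in 50 µL medium per well. After 48 h the supernatant was removed and CellTiter-Glo luminescence was read. Viability was expressed as percent of the on-plate vehicle control and analysed in Genedata Screener.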

The test system of the next assay is MARIMO. The gist of the method: as §1
Another assay deals with MOLM14. The method in brief: as §1
The next assay deals with OCI-AML2. The method in brief: as §1

For the compound `O=c1[nH]c2ccccc2n1CCCN1CCC(n2c(=O)[nH]c3cc(Cl)ccc32)CC1` [Domperidone (Motilium)], the cell viability with K562 (SRSF2 genotype: SRSF2 P95H/wt) is 78.9% and 85.9%; in the assay on K562 (SRSF2 genotype: SRSF2 wt/wt), 79.7%; in the assay on MARIMO (SRSF2 genotype: SRSF2 P95H/wt), 77.9%; in the assay with MARIMO (SRSF2 genotype: SRSF2 wt/wt) it was 87.4%; with MOLM14 (SRSF2 genotype: SRSF2 P95H/wt) it was 92.4%; in the assay on MOLM14 (SRSF2 genotype: SRSF2 wt/wt), 91.8%. Also, the figures for the cell viability with OCI-AML2 (SRSF2 genotype: P95H/wt) and in the assay on OCI-AML2 (SRSF2 genotype: wt/wt) were 78.8% and 85.7%, respectively.
For the compound `Cc1c([C@H](C)[C@@H]2NC[C@@H](C)C[C@H]2O)ccc2c1C[C@H]1[C@H]2CC=C2C[C@@H](O)CC[C@@]21C` [Veratramine], the cell viability in the assay on K562 (SRSF2 genotype: SRSF2 P95H/wt) was 73.9% and 73%; with K562 (SRSF2 genotype: SRSF2 wt/wt), 75%; in the assay with MARIMO (SRSF2 genotype: SRSF2 P95H/wt), 64.7%; with MARIMO (SRSF2 genotype: SRSF2 wt/wt), 64.5%; in the assay on MOLM14 (SRSF2 genotype: SRSF2 P95H/wt) it was 81.1%; in the assay with MOLM14 (SRSF2 genotype: SRSF2 wt/wt) it was 89.6%. Besides, the cell viability was 47.1% in the assay on OCI-AML2 (SRSF2 genotype: P95H/wt) and 62.9% in the assay with OCI-AML2 (SRSF2 genotype: wt/wt).
In the case of `CC(=O)O[C@@]12CO[C@@H]1C[C@H](O)[C@@]1(C)C(=O)[C@H](O)C3=C(C)[C@@H](OC(=O)[C@H](O)[C@@H](NC(=O)c4ccccc4)c4ccccc4)C[C@@](O)([C@@H](OC(=O)c4ccccc4)[C@H]21)C3(C)C` [10-deacetyl-paclitaxel], the cell viability in the assay with K562 (SRSF2 genotype: SRSF2 P95H/wt) was 25.2% and 36.9%; in the assay with K562 (SRSF2 genotype: SRSF2 wt/wt), 34.3%; in the assay with MARIMO (SRSF2 genotype: SRSF2 P95H/wt), 7.89%; with MARIMO (SRSF2 genotype: SRSF2 wt/wt), 4.88%; in the assay with MOLM14 (SRSF2 genotype: SRSF2 P95H/wt), 9.1%; with MOLM14 (SRSF2 genotype: SRSF2 wt/wt), 3.82%. Also, the cell viability with OCI-AML2 (SRSF2 genotype: P95H/wt) turned out to be 10.3%; in the assay with OCI-AML2 (SRSF2 genotype: wt/wt), 15.4%.
As to `CCOC(=O)Nc1ccc(NCc2ccc(F)cc2)cc1N` [Retigabine 2HCl], the cell viability was 94.1% and 97.3% with K562 (SRSF2 genotype: SRSF2 P95H/wt); 97.4% in the assay with K562 (SRSF2 genotype: SRSF2 wt/wt); 91.6% in the assay with MARIMO (SRSF2 genotype: SRSF2 P95H/wt); 103% in the assay on MARIMO (SRSF2 genotype: SRSF2 wt/wt); 105% with MOLM14 (SRSF2 genotype: SRSF2 P95H/wt); 102% in the assay on MOLM14 (SRSF2 genotype: SRSF2 wt/wt). For the same compound, the cell viability with OCI-AML2 (SRSF2 genotype: P95H/wt) was found to be 96.5%; in the assay with OCI-AML2 (SRSF2 genotype: wt/wt) it was 102%.
With `C/C(O)=C(\C#N)C(=O)Nc1cc(Br)ccc1Br`, the cell viability in the assay with K562 (SRSF2 genotype: SRSF2 P95H/wt) was 88.8% and 87.1%; in the assay with K562 (SRSF2 genotype: SRSF2 wt/wt) it was 89.1%; in the assay with MARIMO (SRSF2 genotype: SRSF2 P95H/wt), 88.4%; with MARIMO (SRSF2 genotype: SRSF2 wt/wt), 96.5%; in the assay with MOLM14 (SRSF2 genotype: SRSF2 P95H/wt), 78.9%; in the assay with MOLM14 (SRSF2 genotype: SRSF2 wt/wt), 93.7%. Also, the cell viability with OCI-AML2 (SRSF2 genotype: P95H/wt) came out at 86.1%; in the assay on OCI-AML2 (SRSF2 genotype: wt/wt), 87.7%.
On to `CCN1CCN(C(=O)Cc2ccc(Nc3ncc(F)c(Nc4ccc(C(=O)Nc5ccccc5Cl)cc4)n3)cc2)CC1` [Aurora A Inhibitor I], for which the cell viability in the assay on K562 (SRSF2 genotype: SRSF2 P95H/wt) is 0.7% and 0.51%; in the assay on K562 (SRSF2 genotype: SRSF2 wt/wt), 15.3%; with MARIMO (SRSF2 genotype: SRSF2 P95H/wt), 0.53%; in the assay on MARIMO (SRSF2 genotype: SRSF2 wt/wt), 3.65%; with MOLM14 (SRSF2 genotype: SRSF2 P95H/wt), 0.41%; with MOLM14 (SRSF2 genotype: SRSF2 wt/wt), 0.49%. Moreover, the cell viability in the assay with OCI-AML2 (SRSF2 genotype: P95H/wt) worked out at 4.67%; with OCI-AML2 (SRSF2 genotype: wt/wt), 4.81%.
With `c1c2c(cc3c1OCO3)-c1cc3ccc4c(c3c[n+]1CC2)OCO4` [Coptisine chloride], the cell viability with K562 (SRSF2 genotype: SRSF2 P95H/wt) is 83.7% and 89.7%; in the assay on K562 (SRSF2 genotype: SRSF2 wt/wt), 84.2%; in the assay on MARIMO (SRSF2 genotype: SRSF2 P95H/wt) it was 95.4%; with MARIMO (SRSF2 genotype: SRSF2 wt/wt), 99.8%; with MOLM14 (SRSF2 genotype: SRSF2 P95H/wt), 96.2%; in the assay on MOLM14 (SRSF2 genotype: SRSF2 wt/wt), 94.3%. Moreover, the cell viability in the assay on OCI-AML2 (SRSF2 genotype: P95H/wt) is 84.5%; with OCI-AML2 (SRSF2 genotype: wt/wt), 91.7%.
Regarding `CN1CCC(c2c[nH]c3ccc(O)cc23)CC1`, the cell viability in the assay with K562 (SRSF2 genotype: SRSF2 P95H/wt) is 107% and 100%; in the assay with K562 (SRSF2 genotype: SRSF2 wt/wt), 102%; in the assay with MARIMO (SRSF2 genotype: SRSF2 P95H/wt) it was 101%; with MARIMO (SRSF2 genotype: SRSF2 wt/wt), 104%; in the assay with MOLM14 (SRSF2 genotype: SRSF2 P95H/wt), 103%; in the assay with MOLM14 (SRSF2 genotype: SRSF2 wt/wt) it was 102%. Moreover, the cell viability in the assay with OCI-AML2 (SRSF2 genotype: P95H/wt) came out at 91.8%; in the assay with OCI-AML2 (SRSF2 genotype: wt/wt), 105%.
With `CCOc1ccccc1-n1c(C(C)N2CCN(C(=O)COc3ccc(Cl)cc3)CC2)nc2ccccc2c1=O` (configuration not stated) [Erastin], the cell viability in the assay on K562 (SRSF2 genotype: SRSF2 wt/wt) stood at 63%; in the assay on MARIMO (SRSF2 genotype: SRSF2 P95H/wt), 21.1%; with MARIMO (SRSF2 genotype: SRSF2 wt/wt), 38.8%; in the assay with MOLM14 (SRSF2 genotype: SRSF2 P95H/wt), 6.91%; in the assay with MOLM14 (SRSF2 genotype: SRSF2 wt/wt), 3.65%; in the assay with OCI-AML2 (SRSF2 genotype: P95H/wt), 0.65%. Moreover, the cell viability in the assay on OCI-AML2 (SRSF2 genotype: wt/wt) turned out to be 12.4%.
As to `CCCCCCC[n+]1ccc(-c2cc[n+](CCCCCCC)cc2)cc1` [DHBP dibromide], the cell viability is 51.7% and 49.9% with K562 (SRSF2 genotype: SRSF2 P95H/wt); 56.3% in the assay with K562 (SRSF2 genotype: SRSF2 wt/wt); 71% in the assay with MARIMO (SRSF2 genotype: SRSF2 P95H/wt); 76.1% in the assay with MARIMO (SRSF2 genotype: SRSF2 wt/wt); 53.9% with MOLM14 (SRSF2 genotype: SRSF2 P95H/wt); 76.4% in the assay with MOLM14 (SRSF2 genotype: SRSF2 wt/wt). The cell viability was determined as 51.8% with OCI-AML2 (SRSF2 genotype: P95H/wt) and 52.4% in the assay on OCI-AML2 (SRSF2 genotype: wt/wt).
In the case of `CC1(C)C(=O)N(c2ccc(C#N)c(C(F)(F)F)c2)C(=O)N1CCCCO`, the cell viability was 89% and 95% with K562 (SRSF2 genotype: SRSF2 P95H/wt); 92.3% in the assay with K562 (SRSF2 genotype: SRSF2 wt/wt); 91.5% in the assay on MARIMO (SRSF2 genotype: SRSF2 P95H/wt); 103% in the assay on MARIMO (SRSF2 genotype: SRSF2 wt/wt); 93.5% with MOLM14 (SRSF2 genotype: SRSF2 P95H/wt); 104% with MOLM14 (SRSF2 genotype: SRSF2 wt/wt). The cell viability in the assay on OCI-AML2 (SRSF2 genotype: P95H/wt) is 88.6%; in the assay on OCI-AML2 (SRSF2 genotype: wt/wt) it was 96.6%.
